{
  "source": "PubChem BioAssay (NCI)",
  "note": "This is part of a sample that, as a whole, favours compounds with a hit. Of some 83,000 tested, about 20% had one in any assay.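 Percent growth is the endpoint: 0 to 100 indicates growth inhibition (40 means 60% inhibition), 0 means no net growth, and negative values indicate cell death.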 Unmarked numbers belong to inactive results. Activity calls are given as the source filed them. The calls were made as follows: active = growth percent below 10; inactive = the rest.",
  "data": [
    {"system": "HL-60(TB) leukemia", "assay": "NCI-60 one-dose screen, 48 h (100 = growth as untreated, 0 = no growth, -100 = all killed)", "details": "10 µM unless noted", "values": [
      {"molecule": "CC[n+]1ccc(Nc2ccc(NC(=O)c3ccc(Nc4cc[n+](CC)c5ccc([N+](=O)[O-])cc45)cc3)cc2)cc1", "growth": "66.9%"},
      {"molecule": "COc1ccc(-c2nc3ccc(-c4nc5ccc(N6CCN(c7ccncc7)CC6)cc5[nH]4)cc3[nH]2)cc1OC", "growth": "35.3%"},
      {"molecule": "CSCCC1NC(=O)C(C(C)=Nc2ccccc2)=C1O", "note": "(configuration not stated)", "growth": "117%"},
      {"molecule": "CCOC(=O)C1=CCC(n2cc(F)c(=O)[nH]c2=O)O1", "note": "(configuration not stated)", "growth": "83.6%"},
      {"molecule": "O=C(c1ccc(N2CCOCC2)cc1[N+](=O)[O-])N1CCOCC1", "growth": "133%"},
      {"molecule": "COc1ccc(/C=C2\\COc3ccc(O)c(O)c3C2=O)c(OC)c1OC", "growth": "-28.8% (active)"},
      {"molecule": "O=[N+]([O-])c1ccc(O)c2ncccc12", "growth": "-4.85% (active)"},
      {"molecule": "COc1ccc(NC(=O)c2cc(NCc3cc(O)ccc3O)ccc2O)cc1", "growth": "43.8%"},
      {"molecule": "COc1ccc(S(=O)(=O)Oc2ccc(-c3sc4cc(OS(=O)(=O)c5ccc(OC)cc5)ccc4c3C(=O)c3ccc(OCCN4CCCCC4)cc3)cc2)cc1", "growth": "91.1%"},
      {"molecule": "Cc1oc2c(Cc3ccc(NC(=O)c4ccc(Cl)cc4)cc3)ncnc2c1C(=O)NO", "growth": "87.9%"},
      {"molecule": "NC[C@@H]1O[C@H](O[C@@H]2[C@@H](CO)OC(O[C@@H]3[C@@H](O)[C@H](N)C[C@H](N)[C@H]3OC3O[C@H](CN)[C@@H](O)[C@H](O)[C@H]3N)[C@@H]2O)[C@H](N)[C@@H](O)[C@@H]1O", "note": "(some centres not stated)", "growth": "94.7%"},
      {"molecule": "O=C(Nc1nn2c(-c3cc(C(F)(F)F)cc(C(F)(F)F)c3)nnc2s1)C1CCCC1", "growth": "-53.3% (active)"}
    ]}
  ]
}
